This is part of a sample that, as a whole, favours compounds with a hit. Of some 79,000 tested, about 15% had one in any assay. Cut-off read from the data, not from the text of the source: active = growth inhibition above about 70%; inactive = the rest.
Experiments:
[1] = NCI Yeast Anticancer Drug Screen. Data for the rad50 strain (AID 155);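 note: 0% = growth of vehicle-only cultures of the same strain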; conditions: S. cerevisiae rad50 strain growth inhibition; at 50.0 µM; hits give high values
Outline: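 Vehicle-treated cultures provide the reference for the growth inhibition reported for compound-exposed, repair-deficient yeast.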

[2] = NCI Yeast Anticancer Drug Screen. Data for the mec2-1 strain (AID 157); conditions: S. cerevisiae mec2-1 strain, at 50.0 µM, hits give high values
Outline: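 Each compound was tested on mec2-1 yeast, a strain altered in DNA damage repair or cell cycle control. Growth inhibition is reported relative to vehicle.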

[3] = NCI Yeast Anticancer Drug Screen. Data for the sgs1 mgt1 strain (AID 161);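 note: 0% = growth of cultures given vehicle only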; conditions: S. cerevisiae sgs1 mgt1 strain, at 50.0 µM, hits give high values
Outline: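 Genetically altered yeast, compound exposure, growth inhibition relative to vehicle.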

[4] = NCI Yeast Anticancer Drug Screen. Data for the cln2 rad14 strain (AID 165);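 note: 0% = growth equal to vehicle treated cultures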; conditions: S. cerevisiae cln2 rad14 strain, at 50.0 µM, hits give high values
Outline: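 Test compounds were added to cln2 rad14 yeast cultures; inhibition of growth was then determined by comparison with vehicle treatment.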

[5] = NCI Yeast Anticancer Drug Screen. Data for the bub3 strain (AID 167); conditions: S. cerevisiae bub3 mutant strain, at 50.0 µM, hits give high values
Outline: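 Mutant yeast screening strain plus compound; vehicle-treated cultures serve as the 0% inhibition reference.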

[6] = NCI Yeast Anticancer Drug Screen. Data for the mlh1 rad18 strain (AID 175); conditions: S. cerevisiae mlh1 rad18 strain growth inhibition; at 50.0 µM; hits give high values
Outline: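 Inhibition values reflect reduced growth of mutant yeast versus vehicle-treated controls following compound exposure; the mutations affect DNA damage repair.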

Measured: growth inhibition

CN1CCC2c3c([nH]c4ccccc34)C(C)(C)OC2C1 (stereo unspecified)
inactive: [1] -11.9% | [2] -35.9% | [3] -33.6% | [4] 9.2% | [5] -24.6% | [6] 6.65%

O=Cc1c[nH]c2ccccc2c1=O
inactive: [1] 17.1% | [2] 0.9% | [3] 1.05% | [4] 3.55% | [5] 30.4% | [6] 10.9%

COc1ccc(Cc2nc3c([nH]2)c(=O)n(C)c(=O)n3C)cc1
inactive: [1] -0.05% | [2] -14.1% | [3] 0.05% | [4] -50.8% | [5] 1.2% | [6] 1.2%

CCCC(CC)C(=O)NC(N)=O (stereo unspecified)
inactive: [1] -7.2% | [2] -5.9% | [3] -7.8% | [4] -8.55% | [5] -20.2% | [6] 8.7%

CCOC(=O)OC1CCC2(C)C(=CCC3C2CCC2(C)C(C(C)CCCC(C)C)CCC32)C1 (stereo unspecified)
inactive: [1] -3.95% | [2] -19.1% | [3] 0.6% | [4] 9.5% | [5] 4.25% | [6] -4.3%

O=c1ccsc(=S)[nH]1
inactive: [1] -1% | [2] -2.1% | [3] -8.35% | [4] 0.25% | [5] 9.05% | [6] -3.9%

c1ccc(-c2ccc3c4ccccc4ccn23)cc1
inactive: [1] 9.2% | [2] -4.1% | [3] 8.9% | [4] 17.7% | [5] 12.7% | [6] 23.9%

O=C(O)c1cccc(/C=N/O)c1O
inactive: [1] -16.9% | [2] -3.25% | [3] -6.45% | [4] -10.5% | [5] 7.75% | [6] 8.55%

CSCCC(NC(=O)c1c(Cl)ccc(Cl)c1Cl)C(=O)O (stereo unspecified)
inactive: [1] -8.45% | [2] -0.75% | [3] 18.6% | [4] -18.6% | [5] 0.6% | [6] -16.4%

c1cc(-c2nnc(-c3ccncc3)s2)ccn1
inactive: [1] 6.2% | [2] -1.35% | [3] -9.25% | [4] 32.5% | [5] 14.5% | [6] -8.15%

Cc1cc(Cl)ccc1NC(N)=O
inactive: [1] -5.95% | [2] -20.3% | [3] 5.15% | [4] 22.4% | [5] -3.7% | [6] -1.85%

CC(C)(C)[Si](C)(C)OCC1CCC(n2cnc3c(=O)[nH]cnc32)O1 (stereo unspecified)
inactive: [1] 14.7% | [2] -6.75% | [3] 7.6% | [4] -4.1% | [5] 12.8% | [6] -7.25%

O=C(CC(=O)c1ccccc1)Cc1ccccc1.O=C(CC(=O)c1ccccc1)Cc1ccccc1.[Cu]
inactive: [1] 60% | [2] 22.6% | [3] 55.6% | [4] 12.7% | [5] 12.2% | [6] 41.2%

Nc1c(O)cccc1C(=O)O
inactive: [1] -16.2% | [2] -9.9% | [3] -4.45% | [4] 3.95% | [5] 5.1% | [6] -28.7%

O=C(Cc1ccc(Cl)cc1)NCCc1ccccc1
inactive: [1] -1.4% | [2] -14.6% | [3] -5.15% | [4] 32.9% | [5] 18.4% | [6] 7.3%

CC1=Nc2cc(C)c(C)cc2N2C1=CC1=C(C(=O)c3cc4ccccc4cc3C1=O)C2C (stereo unspecified)
inactive: [1] 16% | [2] 9.8% | [3] 16.2% | [4] 23.1% | [5] -3.85% | [6] 23.6%

CCCCCCCC/C=C\CCCCCCCC(=O)OCCN(CCOC(=O)CCCCCCC/C=C\CCCCCCCC)C(=O)c1ccccc1
inactive: [1] -12.9% | [2] -1.2% | [3] -17.9% | [4] -20.2% | [5] -9.9% | [6] -2.65%

CC(C)=NNC(=O)c1ccc(Cl)cc1
inactive: [1] -19.1% | [2] -25.1% | [3] -18.2% | [4] 17.1% | [5] -7.85% | [6] -32.1%

CCC(=O)c1c(O)c2ccccc2oc1=O
inactive: [1] -21.1% | [2] 9.45% | [3] -5.2% | [4] -4.1% | [5] 11.8% | [6] 8.1%

CCOC(=O)c1ccc(NC(=S)Nc2ccccc2S)cc1
inactive: [1] 16.4% | [2] 16.4% | [3] 22.9% | [4] 9.35% | [5] 10.1% | [6] 11.9%

NC(=S)c1ccc[n+](Cc2c(Cl)cccc2Cl)c1
inactive: [1] 11.9% | [2] 3.6% | [3] -0.8% | [4] -13.3% | [5] -0.15% | [6] -4.4%

— PubChem BioAssay (NCI)
